Where “and” joins values, the source holds several entries; their conditions need not be identical. Identical values can stand only once. Records with an inconclusive call do not appear. More than one record can exist for a structure, and the calls need not agree. Calls of active or inactive are those of the source. Rule for the calls: active = hit-call score of the fitted dose curve at least 0.9, where 1 is the maximum; inconclusive = response in the unintended direction; inactive = score below 0.9.
How the values were obtained:
[1] = ATG_M_06_XSP2: Attagene TRANS-FACTORIAL Multi-Species (XSP2) HepG2 Assay for M06 Transcription Factor (Internal Marker) (AID 2283811);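 note: hits are increases in signal above the DMSO baseline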
How it was run: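 HepG2 cells transiently transfected with GAL4-UAS multiple reporter units, medium containing 3 nM 6-alpha-fluorotestosterone and 1.5 nM norgestrel; reporter mRNA measured 24 hours post-dosing by RT-PCR and capillary electrophoresis. Internal background marker, gain of signal vs DMSO.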

[2] = target: Estrogen receptor beta (Homo sapiens) (UniProt Q92731); assay: ATG_hERb_XSP2: Attagene TRANS-FACTORIAL Multi-Species (XSP2) HepG2 Assay for human Estrogen Receptor (ERb) (AID 2283813);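 note: actives raise reporter mRNA above DMSO so AC50 reflects agonist induction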
How it was run: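 HepG2 cells transiently transfected with GAL4-UAS reporter units and chimeric human ERb-Gal4, 24 h exposure. Reporter mRNA quantified by RT-PCR with FAM labelling, HpaI digestion and capillary electrophoresis; gain of signal versus DMSO.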

[3] = target: GAL4 Transcription Factor (Internal Marker), GAL4 (gene 855828) (UniProt P04386); assay: ATG_GAL4_XSP2: Attagene TRANS-FACTORIAL Multi-Species (XSP2) HepG2 Assay for GAL4 Transcription Factor (Internal Marker) (AID 2283814);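 note: GAL4 reporter mRNA background control in MRTU transfected cells not a receptor target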
How it was run: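 HepG2 cells transiently transfected with GAL4-UAS reporter units, stimulated with 3 nM 6-alpha-fluorotestosterone plus 1.5 nM norgestrel, dosed 24 h. Reporter mRNA by RT-PCR/capillary electrophoresis; gain-of-signal fit versus DMSO, background control.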

[4] = target: zebrafish Estrogen Receptor (ER1), esr1 (gene 259252) (UniProt P57717); assay: ATG_zfER1_XSP2: Attagene TRANS-FACTORIAL Multi-Species (XSP2) HepG2 Assay for zebrafish Estrogen Receptor (ER1) (AID 2283816)
How it was run: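 HepG2 cells transiently transfected with a GAL4-UAS reporter and a chimeric zebrafish ER1-Gal4 construct, dosed 24 h. Reporter mRNA quantified by RT-PCR, labelling, HpaI digestion and capillary electrophoresis, relative to DMSO.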

[5] = tested on: turtle Estrogen Receptor (ERa), gene 101933533; assay: ATG_trERa_XSP2: Attagene TRANS-FACTORIAL Multi-Species (XSP2) HepG2 Assay for turtle Estrogen Receptor (ERa) (AID 2283812);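 note: human HepG2 liver cells transiently expressing turtle ERa-Gal4 chimeric receptor; actives raise reporter signal above DMSO so AC50 reflects agonist activity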
How it was run: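 HepG2 cells transiently transfected with GAL4-UAS reporter units expressing turtle ERa-Gal4 chimera. Reporter mRNA measured after 24 h dosing by RT-PCR, fluorescent labelling and capillary electrophoresis; gain of signal fitted versus DMSO.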

[6] = tested on: turtle Androgen Receptor (AR), gene 101947425; assay: ATG_trAR_XSP2: Attagene TRANS-FACTORIAL Multi-Species (XSP2) HepG2 Assay for turtle Androgen Receptor (AR) (AID 2283815);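 for AC50: potency for gain of reporter signal meaning activation above DMSO baseline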
How it was run: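 HepG2 cells transiently transfected with GAL4-UAS reporter units for chimeric NR-Gal4 receptors; 24 h dosing in presence of 3 nM 6-alpha-fluorotestosterone and 1.5 nM norgestrel. Reporter mRNA by RT-PCR and capillary electrophoresis, gain of signal versus DMSO.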

[7] = target: zebrafish Thyroid Hormone Receptor alpha (TRa), thraa (gene 30670) (UniProt Q98867); assay: ATG_zfTRa_XSP1: Attagene TRANS-FACTORIAL Multi-Species (XSP1) HepG2 Assay for zebrafish Thyroid Hormone Receptor alpha (TRa) (AID 2283807)
How it was run: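 HepG2 cells transiently transfected with GAL4-UAS reporter units including a zebrafish TRa–Gal4 chimera, dosed 24 h with 3 nM 6-alpha-fluorotestosterone present. Reporter mRNA quantified by RT-PCR and capillary electrophoresis; gain versus DMSO.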

[8] = target: human Thyroid hormone Receptor beta (TRb), THRB (gene 7068) (UniProt P10828); assay: ATG_hTRb_XSP1: Attagene TRANS-FACTORIAL Multi-Species (XSP1) HepG2 Assay for human Thyroid hormone Receptor beta (TRb) (AID 2283808)
How it was run: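 HepG2 cells transiently transfected with reporter units driving GAL4-UAS reporters for chimeric NR-Gal4 proteins; 24 h chemical exposure with 3 nM 6-alpha-fluorotestosterone present. Reporter mRNA quantified by RT-PCR and capillary electrophoresis, gain of signal versus DMSO.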

[9] = target: zebrafish Thyroid Hormone Receptor beta (TRb), thrb (gene 30607) (UniProt Q9PVE4); assay: ATG_zfTRb_XSP1: Attagene TRANS-FACTORIAL Multi-Species (XSP1) HepG2 Assay for zebrafish Thyroid Hormone Receptor beta (TRb) (AID 2283809)
How it was run: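 HepG2 cells transiently transfected with multiplexed GAL4-UAS reporter units expressing chimeric zebrafish TRb–Gal4. Dosed 24 h with 3 nM 6-alpha-fluorotestosterone present; reporter mRNA measured by RT-PCR, HpaI digestion and capillary electrophoresis; gain of signal versus DMSO.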

[10] = ATG_XTT_Cytotoxicity_XSP1: Cytotoxicity Assessment in the Attagene TRANS-FACTORIAL Multi-Species (XSP1) HepG2 Assay (AID 2283810)
How it was run: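 XTT viability readout taken at 24 hours post-dosing in HepG2 liver cells co-treated with 3 nM 6-alpha-fluorotestosterone. Signal loss relative to DMSO controls reflects cytotoxicity.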

Measured: AC50

GAL4 Transcription Factor (Internal Marker), GAL4 (gene 855828), sequence (P04386 whole entry, looked up, the tested form may be a part): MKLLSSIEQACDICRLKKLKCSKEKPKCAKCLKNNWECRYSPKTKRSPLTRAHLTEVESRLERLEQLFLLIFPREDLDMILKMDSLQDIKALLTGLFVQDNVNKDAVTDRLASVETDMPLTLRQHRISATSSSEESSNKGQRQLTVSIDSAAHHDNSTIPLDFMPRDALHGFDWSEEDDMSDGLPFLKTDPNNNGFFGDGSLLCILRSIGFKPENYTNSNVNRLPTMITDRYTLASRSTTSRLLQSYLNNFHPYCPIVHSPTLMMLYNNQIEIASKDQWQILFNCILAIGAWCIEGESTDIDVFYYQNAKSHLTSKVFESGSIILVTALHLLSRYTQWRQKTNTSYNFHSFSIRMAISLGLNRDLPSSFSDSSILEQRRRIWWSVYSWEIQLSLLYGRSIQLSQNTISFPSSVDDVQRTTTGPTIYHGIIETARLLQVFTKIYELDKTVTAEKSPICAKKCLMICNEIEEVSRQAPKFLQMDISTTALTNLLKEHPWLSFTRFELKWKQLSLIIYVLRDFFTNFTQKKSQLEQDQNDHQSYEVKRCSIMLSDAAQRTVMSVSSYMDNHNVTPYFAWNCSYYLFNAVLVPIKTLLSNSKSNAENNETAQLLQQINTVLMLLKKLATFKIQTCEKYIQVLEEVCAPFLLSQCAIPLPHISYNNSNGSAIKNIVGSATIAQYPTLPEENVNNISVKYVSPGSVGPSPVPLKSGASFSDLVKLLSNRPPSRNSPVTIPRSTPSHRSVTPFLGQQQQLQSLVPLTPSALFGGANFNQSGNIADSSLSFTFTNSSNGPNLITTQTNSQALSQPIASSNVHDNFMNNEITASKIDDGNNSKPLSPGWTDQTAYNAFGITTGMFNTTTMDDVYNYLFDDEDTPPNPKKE
zebrafish Thyroid Hormone Receptor beta (TRb), thrb (gene 30607), sequence (Q9PVE4 whole entry, looked up, the tested form may be a part): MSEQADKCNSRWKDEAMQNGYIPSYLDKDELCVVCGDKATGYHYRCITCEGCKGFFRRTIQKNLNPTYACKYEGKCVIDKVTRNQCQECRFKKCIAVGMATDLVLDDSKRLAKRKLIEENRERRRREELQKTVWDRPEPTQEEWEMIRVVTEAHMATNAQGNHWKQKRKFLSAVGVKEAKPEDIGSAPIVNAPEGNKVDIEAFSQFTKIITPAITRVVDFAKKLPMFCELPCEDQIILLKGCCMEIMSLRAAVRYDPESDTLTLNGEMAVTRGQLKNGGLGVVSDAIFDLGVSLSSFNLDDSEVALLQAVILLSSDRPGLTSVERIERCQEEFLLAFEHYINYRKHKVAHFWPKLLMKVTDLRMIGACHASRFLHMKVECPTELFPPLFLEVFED
zebrafish Thyroid Hormone Receptor alpha (TRa), thraa (gene 30670), sequence (Q98867 whole entry, looked up, the tested form may be a part): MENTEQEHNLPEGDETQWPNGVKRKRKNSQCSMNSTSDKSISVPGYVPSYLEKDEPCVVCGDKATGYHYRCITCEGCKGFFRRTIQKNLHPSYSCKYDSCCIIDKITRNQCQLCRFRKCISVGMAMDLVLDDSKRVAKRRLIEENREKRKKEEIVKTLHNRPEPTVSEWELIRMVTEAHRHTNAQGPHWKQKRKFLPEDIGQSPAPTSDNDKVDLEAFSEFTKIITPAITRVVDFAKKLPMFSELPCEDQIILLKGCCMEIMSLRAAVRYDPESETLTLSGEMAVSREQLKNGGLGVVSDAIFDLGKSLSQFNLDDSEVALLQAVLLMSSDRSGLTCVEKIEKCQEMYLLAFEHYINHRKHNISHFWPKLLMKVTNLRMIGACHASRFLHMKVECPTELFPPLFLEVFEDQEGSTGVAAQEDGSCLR
Estrogen receptor beta (Homo sapiens), sequence (Q92731 whole entry, looked up, the tested form may be a part): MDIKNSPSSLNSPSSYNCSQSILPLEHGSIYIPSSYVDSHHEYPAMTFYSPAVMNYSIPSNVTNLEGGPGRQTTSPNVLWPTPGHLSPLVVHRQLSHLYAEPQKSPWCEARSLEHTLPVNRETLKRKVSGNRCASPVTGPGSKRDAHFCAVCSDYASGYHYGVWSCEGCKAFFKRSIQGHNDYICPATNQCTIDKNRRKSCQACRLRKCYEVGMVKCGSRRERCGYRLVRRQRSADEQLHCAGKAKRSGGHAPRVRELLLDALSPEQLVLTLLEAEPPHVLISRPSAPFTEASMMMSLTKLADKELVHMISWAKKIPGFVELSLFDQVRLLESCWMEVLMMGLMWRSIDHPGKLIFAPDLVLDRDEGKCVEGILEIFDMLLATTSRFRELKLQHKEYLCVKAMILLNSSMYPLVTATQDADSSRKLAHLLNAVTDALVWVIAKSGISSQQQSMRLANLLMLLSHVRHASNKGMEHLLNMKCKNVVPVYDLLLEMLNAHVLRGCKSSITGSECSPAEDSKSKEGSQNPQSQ
zebrafish Estrogen Receptor (ER1), esr1 (gene 259252), sequence (P57717 whole entry, looked up, the tested form may be a part): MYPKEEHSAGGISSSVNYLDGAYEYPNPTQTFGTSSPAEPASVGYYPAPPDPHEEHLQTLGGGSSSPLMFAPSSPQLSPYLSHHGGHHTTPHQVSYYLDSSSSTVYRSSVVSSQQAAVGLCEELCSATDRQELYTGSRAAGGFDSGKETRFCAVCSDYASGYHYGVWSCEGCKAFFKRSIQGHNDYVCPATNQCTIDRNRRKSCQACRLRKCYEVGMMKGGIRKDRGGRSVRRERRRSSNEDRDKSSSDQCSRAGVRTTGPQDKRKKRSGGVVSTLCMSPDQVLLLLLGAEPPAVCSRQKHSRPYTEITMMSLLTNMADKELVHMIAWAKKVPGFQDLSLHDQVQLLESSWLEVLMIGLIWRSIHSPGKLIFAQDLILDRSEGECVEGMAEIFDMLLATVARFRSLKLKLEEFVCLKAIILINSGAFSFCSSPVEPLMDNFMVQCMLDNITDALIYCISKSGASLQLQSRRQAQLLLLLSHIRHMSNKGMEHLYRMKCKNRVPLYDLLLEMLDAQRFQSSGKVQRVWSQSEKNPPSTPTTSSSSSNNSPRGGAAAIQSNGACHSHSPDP
human Thyroid hormone Receptor beta (TRb), THRB (gene 7068), sequence (P10828 whole entry, looked up, the tested form may be a part): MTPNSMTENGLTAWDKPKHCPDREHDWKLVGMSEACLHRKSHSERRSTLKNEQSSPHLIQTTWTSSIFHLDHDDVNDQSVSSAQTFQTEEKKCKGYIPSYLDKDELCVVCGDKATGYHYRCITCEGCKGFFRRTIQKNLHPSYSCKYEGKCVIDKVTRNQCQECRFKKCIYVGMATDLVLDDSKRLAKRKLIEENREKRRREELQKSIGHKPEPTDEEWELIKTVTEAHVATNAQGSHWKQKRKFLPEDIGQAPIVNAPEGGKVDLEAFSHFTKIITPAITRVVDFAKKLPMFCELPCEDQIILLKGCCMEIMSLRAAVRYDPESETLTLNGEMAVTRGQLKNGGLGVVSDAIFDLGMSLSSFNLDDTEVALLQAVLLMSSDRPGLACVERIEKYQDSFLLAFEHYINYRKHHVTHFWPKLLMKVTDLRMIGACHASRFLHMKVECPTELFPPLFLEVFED

CCC(=C(c1ccc(O)cc1)c1ccc(OCCN(C)C)cc1)c1ccccc1
inactive: [1] | [2] | [3] | [4]

O=C(O)Cc1cc(I)c(Oc2cc(I)c(O)c(I)c2)c(I)c1
inactive: [1] | [5] | [3] | [6] | [4]

CCC(C)(C)C1CCC(O)CC1 (configuration not stated)
inactive: [7] | [8] | [9] | [1] | [5] | [3] | [4]

CC[C@H](c1ccc(O)cc1)[C@@H](CC)c1ccc(O)cc1
active: [5] 0.0546 nM | [2] 0.147 nM | [4] 0.000411 µM
inactive: [7] | [9] | [10] | [1]

CCCOC(=O)c1ccc(O)cc1
inactive: [1] | [3] | [6] | [4]
active: [5] 72.9 µM and 726 nM | [2] 31.9 µM and 2.52 µM | [4] 11.1 µM

C#C[C@]1(O)CC[C@H]2[C@@H]3CCC4=CC(=O)CC[C@@H]4[C@H]3CC[C@@]21C
active: [5] 122 nM | [2] 2430 nM | [6] 180 µM | [4] 1.65 µM

c1ccc2c(c1)ccc1ccccc12
inactive: [1] | [5] | [3]

Oc1cc2ccccc2c2ccccc12
inactive: [5] | [2] | [3] | [4]

O=c1c(-c2ccc(O)cc2)coc2cc(O)ccc12
inactive: [1] | [6]
active: [5] 994 nM and 448 nM | [6] 2.32 µM | [4] 6.22 µM and 2.67 µM

Cc1oc(-c2ccccc2)nc1CCOc1ccc(C[C@H](Nc2ccccc2C(=O)c2ccccc2)C(=O)O)cc1
inactive: [7] | [9] | [10] | [1] | [5] | [2]

Source: PubChem BioAssay (EPA / NIEHS)
